Test results reported in PubChem BioAssay (NCATS).
Inconclusive results are not listed. Calls of active or inactive are those of the source. Calls come from the whole dose curve; as a rule, active = well fitted inhibition curve with a large enough effect; inconclusive = small, poorly fitted or top-dose-only effect; inactive = flat fitted curve, though single readings scatter.

Tested on: 7G8
Experiment: qHTS profiling for inhibitors of Plasmodium falciparum proliferation (AID 504749); note: nearly all actives have a fitted effect of over 60% in size;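 for activity, negative = inhibition: 0% = DMSO vehicle and full inhibition = artemisinin control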
Conditions: P. falciparum in erythrocytes, SYBR Green DNA, 72 h; series mostly up to 28.7 µM; activity, negative = inhibition: at the top concentration
Summary of the method: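 In a 72 h erythrocytic culture (37 C, humidified, 5% CO2) at 2.5% hematocrit and 0.3% starting parasitemia, compounds were tested; SYBR Green I in detergent lysis buffer stained parasite DNA overnight.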
Potency is the fitted concentration of half-maximal effect.

| SMILES | activity, negative = inhibition | Potency |
| --- | --- | --- |
| COc1nccnc1NS(=O)(=O)c1ccc(N)cc1 | 0.49% (inactive) |  |
| OCC(O)CS (stereo not drawn) | 25.6% (inactive) |  |
| Cc1cc(-n2nc3ccc(Cl)cc3n2)c(O)c(C(C)(C)C)c1 | -13% (inactive) |  |
| Nc1c2c(nc3c1CCC3)CCCC2 |  | 11.2 µM (active) |
| Nc1ncnc(Nc2ccccc2)n1 | -15.9% (inactive) |  |
| CC(=O)OC[C@H]1O[C@@](COC(C)=O)(O[C@H]2O[C@H](COC(C)=O)[C@@H](OC(C)=O)[C@H](OC(C)=O)[C@H]2OC(C)=O)[C@@H](OC(C)=O)[C@@H]1OC(C)=O | -21.9% (inactive) |  |
| O=C(c1ccccc1)C(O)c1ccccc1 (stereo not drawn) | -29.9% (inactive) |  |
| CC(C)=CCC/C(C)=C/CO | -17% (inactive) |  |
| CCOC(=O)[C@H](CCc1ccccc1)N[C@@H](C)C(=O)N1CCC[C@H]1C(=O)O | 13.4% (inactive) |  |
| Cc1cc(OI)c(C(C)C)cc1-c1cc(C(C)C)c(OI)cc1C |  | 7.94 µM (active) |
| O=C1c2ccccc2C(=O)C1c1ccc(Br)cc1 |  | 11.2 µM (active) |
| CCCCCCCC(=O)OCC(COC(=O)CCCCCCC)OC(=O)CCCCCCC | -6.47% (inactive) |  |
| CCCCCC(C)N (stereo not drawn) |  | 10 µM (active) |
| Cc1onc(-c2ccccc2)c1-c1ccc(S(N)(=O)=O)cc1 | -19.8% (inactive) |  |
| Cc1c(I)c(=O)n(-c2ccccc2)n1C | -29.1% (inactive) |  |
| C[C@H]1COc2c(C3(N)CC3)c(F)cc3c(=O)c(C(=O)O)cn1c23 | -19.8% (inactive) |  |
| Cc1[nH]c(C)c(Cl)c(=O)c1Cl |  | 11.2 µM (active) |
| Cc1cc(C)c(NC(=O)CN(CC(=O)O)CC(=O)O)c(C)c1Br | -12.5% (inactive) |  |
